The results in this text go back to PubChem BioAssay (Tox21).

Values joined by “and” are separate entries in the source; they are usually repeats but may differ in a detail not shown here. Identical values can stand only once. Inconclusive results are not listed. The source holds several records for some structures; these can differ, active in one and inactive in another. Active and inactive are the calls of the source. Unless noted, calls follow the shape of the full dose curve.

A short description of assay [1]: Nuclear factor erythroid 2-related factor 2/antioxidant responsive element (Nrf2/ARE) small molecule agonists: qHTS cell viability counter screen in human keratinocytes (AID 1919968; active = well fitted curve in the direction sought with a large enough effect in the repeat runs; an effect the other way counts as inactive or inconclusive; also: nearly all actives have a fitted effect of over 55% in size). The essentials:
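Stably transfected HaCaT (KeratinoSens), 1,500/well. Test agents in DMSO were applied for 23 h, 37 C/5% CO2. CellTiter-Fluor was incubated 1 h before the fluorescence read.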
(qHTS replaces the single test concentration by a dilution series.)

Assay [2] in a line: Nuclear factor erythroid 2-related factor 2/antioxidant responsive element (Nrf2/ARE) small molecule agonists: luciferase reporter gene qHTS assay in human keratinocytes (AID 1919969). Also: nearly all actives have a fitted effect of over 35% in size.
Assay [3] deals with Gonadotropin-releasing hormone receptor (Homo sapiens) (UniProt P30968). Nature of the assay: Human gonadotropin-releasing hormone receptor (GnRHR) small molecule agonists, calcium flux assay in GnRHR-HEK293 cells (AID 1920063). Also: nearly all actives have a fitted effect of over 35% in size. Put shortly: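 Stable human GnRHR HEK293 line. 18 h plating, then calcium dye for 1 h at 37 C. Agonist-mode compound addition from DMSO stocks; fluorescence monitored 3 min.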
A general note: A change in cytosolic calcium serves as a functional read-out for many receptors and channels.

The target in assay [4] is KiSS-1 receptor (Homo sapiens) (UniProt Q969F8). Put plainly: Human kisspeptin (KISS1R) small molecule agonists, calcium flux assay in KISS1R-HEK293 cells (AID 1920064; active = well fitted curve in the direction sought with a large enough effect in the repeat runs; an effect the other way counts as inactive or inconclusive). Put shortly: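 After overnight (18 h) culture at 37 C/5% CO2, human KISS1R-HEK293 cells received calcium dye for 1 h, then test compound; emission at 540 nm (excitation 480 nm) was tracked for 3 min.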

The nature of assay [5]: p53 small molecule agonists, cell-based qHTS assay with human liver microsomes (AID 1963577). The essentials: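 p53RE-bla cells, 4,000/well, compound added after 5 h, with human liver microsomes 0.5 mg/mL and NADPH 0.5 mg/mL final; 16 h at 37 C, then LiveBLAzer 2 h RT, fluorescence.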
Assay [6] is described as follows: p53 small molecule agonists, cell-based qHTS assay with rat liver microsomes (AID 1963578). The essentials:
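p53RE-bla cells, 4,000/well, pre-incubated 5 h, then given compounds plus rat liver microsomes (0.5 mg/mL final) and NADPH (0.5 mg/mL final). Incubation 16 h at 37 C; beta-lactamase reporter read by LiveBLAzer fluorescence after 2 h at room temperature.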

Assay [7] is described as follows: p53 small molecule agonists, cell-based qHTS assay with human liver microsomes: qHTS cell viability counter screen (AID 1963579). Also: nearly all actives have a fitted effect of over 45% in size. Put shortly: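 p53RE-bla cells, 4,000/well, dosed 5 hours after plating, with human liver microsomes (0.5 mg/mL final) plus NADPH (0.5 mg/mL final), 16 hours at 37 C. Viability read as CellTiter-Glo luminescence after 30 min at room temperature.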

Assay [8] is described as follows: p53 small molecule agonists, cell-based qHTS assay with rat liver microsomes: qHTS cell viability counter screen (AID 1963580). Also: nearly all actives have a fitted effect of over 45% in size. Put shortly: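 Luminescent ATP readout (CellTiter-Glo, 30 min at room temperature) reports viability of p53RE-bla HCT-116 cells after 16 h at 37 C with test compounds under metabolic activation by rat liver microsomes and NADPH at 0.5 mg/mL final each.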

The nature of assay [9]: p53 small molecule agonists, cell-based qHTS assay: qHTS cell viability counter screen (AID 1963581). Also: nearly all actives have a fitted effect of over 45% in size. The essentials:
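qHTS counter screen: 16 h compound exposure at 37 C of p53RE-bla HCT-116 cells (4,000 per well, seeded 5 h prior), cell viability by ATP luminescence.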

The nature of assay [10]: p53 small molecule agonists, cell-based qHTS assay (AID 1963582; active = well fitted activation curve with a large enough effect in the signal ratio in the repeat runs, not every such curve was filed as active; the % refers to the signal ratio). The essentials:
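Measured: fluorescence from cleaved LiveBLAzer substrate. System: p53RE-bla cells, 16 h compound treatment at 37 C, 2 h substrate step at room temperature.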

For assay [11], the target named is 5-hydroxytryptamine receptor 2A (Homo sapiens) (UniProt P28223). Nature of the assay: 5-hydroxytryptamine receptor 2A (HTR2A) small molecule antagonists, cell-based qHTS assay (AID 1963586). Also: nearly all actives have a fitted effect of over 45% in size. The essentials:
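CHO cells stably expressing human HTR2A were plated for 18 h at 37 C, then loaded with calcium dye for 1 h. Compounds were preincubated 5 min at room temperature before DOI (4 nM solution) was added. Kinetic fluorescence was read for 3 min.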

Assay [12] has the same target. Nature of the assay: 5-hydroxytryptamine receptor 2A (HTR2A) small molecule agonists, cell-based qHTS assay (AID 1963587). Also: nearly all actives have a fitted effect of over 30% in size. The essentials: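 HTR2A-CHO cells, plated 18 h at 37 C/5% CO2, dye-loaded 1 h at 37 C; compounds in DMSO added by pin tool (agonist mode). Intracellular calcium flux read as kinetic fluorescence on FDSS over 2 min at 1 s intervals.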
In assay [13] the target is Muscarinic acetylcholine receptor M1 (Homo sapiens) (UniProt P11229). Put plainly: Cholinergic receptor muscarinic 1 (CHRM1) small molecule antagonists, cell-based qHTS assay (AID 1963588). Also: nearly all actives have a fitted effect of over 40% in size. Also: potency is read from the fitted curve at half-maximal effect. Put shortly: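 Compounds were tested at 15 concentrations in three independent runs. Dye-loaded CHRM1-CHO cells were exposed 5 min at room temperature before stimulation by acetylcholine added at 50nM. Intracellular calcium was read kinetically on FDSS for 3 min.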

The target is the same in assay [14]. Nature of the assay: Cholinergic receptor muscarinic 1 (CHRM1) small molecule agonists, cell-based qHTS assay (AID 1963589). Also: nearly all actives have a fitted effect of over 35% in size. The essentials: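 Kinetic fluorescence (1 s intervals) of calcium-sensitive dye in human M1 CHO cells after compound addition; cells pre-incubated 18 h at 37 C/5% CO2 and dye-loaded 1 h.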
A short description of assay [15]: cAMP Responsive Elements (CRE) small molecule agonists, cell-based qHTS assay (AID 1963590). The essentials:
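Test agents in DMSO were incubated 3 h at 37 C/5% CO2 with CRE-bla HEK 293T cells seeded 18 h earlier; LiveBLAzer B/G FRET substrate was added and read after 2 h at room temperature.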

Assay [16] is described as follows: cAMP Responsive Elements (CRE) small molecule antagonists, cell-based qHTS assay (AID 1963591; active = well fitted inhibition curve with a large enough effect in the signal ratio in the repeat runs, not every such curve was filed as active; the % refers to the signal ratio). The essentials:
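Reporter line CRE-bla HEK 293T in dialyzed-FBS DMEM; cells preincubated 18 h, treated 3 h with compound plus NKH477 (0.25 uM final); LiveBLAzer FRET, 2 h RT.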

In assay [17] the target is Beta-2 adrenergic receptor (Homo sapiens) (UniProt P07550). Nature of the assay: Adrenergic beta2 receptor (ADRB2) small molecule antagonists, cell-based qHTS assay (AID 1963592). Also: series mostly up to about 92 µM; nearly all actives have a fitted effect of over 50% in size. The essentials: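 Assay format: CHO-ADRB2 cells, 18-20hr seeding at 37C/5% CO2, then compound plus 1nM isoproterenol agonist mix for 0.5hr RT. Homogeneous time-resolved fluorescence cAMP detection after 1hr, expressed as 665/615 nm ratio.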

For assay [18], the target named is D(2) dopamine receptor (Homo sapiens) (UniProt P14416). Put plainly: Dopamine D2 receptor (DRD2) small molecule agonists, cell-based qHTS assay (AID 1963594). Also: nearly all actives have a fitted effect of over 35% in size. The essentials: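 HEK293 cells stably expressing DRD2 were cultured 24 h at 37 C, then given Ro20-1724 (0.1 mM final) and compounds for 10 min at room temperature. NKH477 (200nM) was then added for 30 min. cAMP was read by HTRF.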

Assay [19] shares this target. Put plainly: Dopamine D2 receptor (DRD2) small molecule antagonists, cell-based qHTS assay (AID 1963595; active = well fitted inhibition curve with a large enough effect in the signal ratio in the repeat runs, with a control signal flat; the % refers to the signal ratio). Put shortly:
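HEK293 cells stably expressing DRD2, preincubated with 0.1 mM Ro20-1724 and compounds 10 min, were stimulated with 200 nM NKH477 plus 12 nM quinpirole for 30 min at room temperature; cAMP measured by HTRF (665/620 nm).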

Assay [20] can be described thus: G protein-coupled receptor (GPCR) small molecule agonists, calcium flux assay: HEK293 wild type cell line counter screen (AID 1920065). The essentials: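 Following 18 h incubation at 37 C/5% CO2, plates got calcium dye for 1 h; compounds, ATP or DMSO were then pinned in and fluorescence followed kinetically (480/540 nm).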

D(2) dopamine receptor (Homo sapiens), sequence (P14416 whole entry, looked up): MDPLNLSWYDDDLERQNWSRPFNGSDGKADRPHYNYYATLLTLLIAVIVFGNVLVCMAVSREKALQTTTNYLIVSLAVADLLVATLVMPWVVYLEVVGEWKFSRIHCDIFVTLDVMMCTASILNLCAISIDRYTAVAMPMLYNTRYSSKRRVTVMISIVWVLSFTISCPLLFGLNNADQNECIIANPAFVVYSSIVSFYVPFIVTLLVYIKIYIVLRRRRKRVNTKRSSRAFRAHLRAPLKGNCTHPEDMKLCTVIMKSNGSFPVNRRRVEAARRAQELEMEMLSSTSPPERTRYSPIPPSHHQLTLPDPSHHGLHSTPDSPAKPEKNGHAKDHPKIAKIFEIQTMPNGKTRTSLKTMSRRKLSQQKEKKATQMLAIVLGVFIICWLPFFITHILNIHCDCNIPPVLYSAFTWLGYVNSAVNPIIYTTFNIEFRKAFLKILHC
KiSS-1 receptor (Homo sapiens), sequence (Q969F8 whole entry, looked up): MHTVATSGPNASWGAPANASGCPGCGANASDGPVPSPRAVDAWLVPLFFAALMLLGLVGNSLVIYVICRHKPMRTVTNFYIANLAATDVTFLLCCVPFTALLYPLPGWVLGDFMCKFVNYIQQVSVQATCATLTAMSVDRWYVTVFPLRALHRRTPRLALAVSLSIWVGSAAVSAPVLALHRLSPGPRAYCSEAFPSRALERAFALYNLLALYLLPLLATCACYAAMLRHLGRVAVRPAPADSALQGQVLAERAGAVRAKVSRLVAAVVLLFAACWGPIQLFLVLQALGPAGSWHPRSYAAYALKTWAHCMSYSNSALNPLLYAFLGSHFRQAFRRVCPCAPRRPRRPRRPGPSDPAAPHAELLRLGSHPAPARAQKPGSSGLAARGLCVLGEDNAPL
Beta-2 adrenergic receptor (Homo sapiens), sequence (P07550 whole entry, looked up): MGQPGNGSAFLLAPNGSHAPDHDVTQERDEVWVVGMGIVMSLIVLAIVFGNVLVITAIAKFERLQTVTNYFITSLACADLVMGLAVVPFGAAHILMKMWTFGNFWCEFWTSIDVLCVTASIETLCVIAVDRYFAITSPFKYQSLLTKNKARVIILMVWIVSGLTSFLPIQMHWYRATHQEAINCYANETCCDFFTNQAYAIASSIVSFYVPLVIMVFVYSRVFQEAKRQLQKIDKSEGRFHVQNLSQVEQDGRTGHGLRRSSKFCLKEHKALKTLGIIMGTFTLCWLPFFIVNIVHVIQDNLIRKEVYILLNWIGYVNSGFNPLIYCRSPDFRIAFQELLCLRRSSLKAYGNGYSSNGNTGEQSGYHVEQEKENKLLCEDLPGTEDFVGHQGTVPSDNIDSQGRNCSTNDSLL
Gonadotropin-releasing hormone receptor (Homo sapiens), sequence (P30968 whole entry, looked up): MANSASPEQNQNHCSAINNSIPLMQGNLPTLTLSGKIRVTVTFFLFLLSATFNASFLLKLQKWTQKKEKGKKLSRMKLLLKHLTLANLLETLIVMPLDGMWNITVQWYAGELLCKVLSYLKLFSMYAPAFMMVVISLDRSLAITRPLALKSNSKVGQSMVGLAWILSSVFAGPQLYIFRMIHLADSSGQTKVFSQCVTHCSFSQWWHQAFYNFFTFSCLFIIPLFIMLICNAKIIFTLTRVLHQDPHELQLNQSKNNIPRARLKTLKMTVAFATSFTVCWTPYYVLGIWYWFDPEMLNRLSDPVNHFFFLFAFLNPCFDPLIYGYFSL
5-hydroxytryptamine receptor 2A (Homo sapiens), sequence (P28223 whole entry, looked up): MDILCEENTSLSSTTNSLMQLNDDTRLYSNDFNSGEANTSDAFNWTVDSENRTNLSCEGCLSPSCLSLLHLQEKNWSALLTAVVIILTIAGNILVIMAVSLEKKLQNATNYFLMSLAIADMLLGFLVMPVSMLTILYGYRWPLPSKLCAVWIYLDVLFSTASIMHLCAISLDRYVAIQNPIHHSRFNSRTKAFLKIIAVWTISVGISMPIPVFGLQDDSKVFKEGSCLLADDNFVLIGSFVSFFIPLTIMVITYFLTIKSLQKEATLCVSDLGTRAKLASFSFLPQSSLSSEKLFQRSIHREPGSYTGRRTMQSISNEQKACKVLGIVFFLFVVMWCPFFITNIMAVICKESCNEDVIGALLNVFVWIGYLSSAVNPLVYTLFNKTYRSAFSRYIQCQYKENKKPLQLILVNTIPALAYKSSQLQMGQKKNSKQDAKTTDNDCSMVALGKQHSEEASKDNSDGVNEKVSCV
Muscarinic acetylcholine receptor M1 (Homo sapiens), sequence (P11229 whole entry, looked up): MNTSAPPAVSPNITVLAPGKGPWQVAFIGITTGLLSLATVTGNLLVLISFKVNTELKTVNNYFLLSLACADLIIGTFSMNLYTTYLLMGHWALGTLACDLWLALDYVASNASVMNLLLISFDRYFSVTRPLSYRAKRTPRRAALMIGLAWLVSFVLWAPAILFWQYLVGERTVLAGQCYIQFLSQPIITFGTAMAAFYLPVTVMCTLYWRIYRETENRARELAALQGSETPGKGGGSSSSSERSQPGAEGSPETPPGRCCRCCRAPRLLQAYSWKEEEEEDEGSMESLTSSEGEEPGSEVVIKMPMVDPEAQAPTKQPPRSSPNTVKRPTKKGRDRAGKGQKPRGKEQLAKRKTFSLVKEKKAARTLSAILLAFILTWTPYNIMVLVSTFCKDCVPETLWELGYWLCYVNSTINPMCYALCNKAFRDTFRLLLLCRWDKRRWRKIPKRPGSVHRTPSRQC

Regarding `O=Cc1ccccc1`, the Potency result in [1], in assay [2], in assay [3], in [4], in assay [5] and in [6] was “inactive” each time. Moreover, the Potency result in [7], in assay [8], in assay [9], in [10], in [11] and in [12] was “inactive” each time. The Potency result in assay [13], in assay [14], in assay [15], in [16], in assay [17] and in assay [18] was “inactive” each time. For the same compound, the Potency entry in [19] is “inactive”.

For `Clc1ccc(C(Cl)(Cl)Cl)cc1`, the Potency result in assay [1], in assay [2], in assay [3], in assay [4], in assay [5] and in [6] was “inactive” each time. In addition, the Potency entry in assay [7], in [8], in assay [10], in assay [11], in [12] and in assay [13] was “inactive” in each case. Moreover, the Potency entry in assay [14], in assay [15], in assay [16], in [17], in assay [18] and in assay [19] was “inactive” throughout.

In the case of `Clc1ccccc1Cl`, the Potency result in assay [1], in assay [2], in [3], in [4], in assay [20] and in assay [7] was “inactive” throughout. The Potency result in [9], in assay [11], in assay [12], in assay [13], in [14] and in [15] was “inactive” throughout. Also, the Potency entry in [16], in [17], in assay [18] and in assay [19] was “inactive” each time.

For `O=C(O)c1ccccn1`, the Potency entry in assay [1], in assay [2], in assay [3], in assay [4], in assay [5] and in assay [6] was “inactive” each time. The Potency entry in assay [7], in assay [8], in [10], in [11], in assay [12] and in assay [13] was “inactive” each time. The Potency result in assay [14], in [15], in assay [16], in assay [17], in assay [18] and in assay [19] was “inactive” in each case.

In the case of `N#Cc1cc(Br)c(O)c(Br)c1`, the Potency result in assay [1], in assay [2], in [3], in assay [4], in assay [5] and in [6] was “inactive” each time. The Potency entry in assay [7], in [8], in [9], in assay [11], in assay [12] and in [13] was “inactive” in each case. The Potency result in [14], in assay [16], in assay [17] and in [18] was “inactive” in each case.

In the case of `CC(C)(C)c1ccccc1O`, the Potency entry in [1], in assay [2], in assay [3], in assay [4], in assay [20] and in [8] was “inactive” in each case. For the same compound, the Potency result in assay [9], in assay [11], in assay [12], in [13], in assay [14] and in [15] was “inactive” throughout. Moreover, the Potency entry in assay [16], in assay [17], in assay [18] and in assay [19] was “inactive” throughout.

With `c1ccc(P(c2ccccc2)c2ccccc2)cc1`, the Potency entry in assay [1], in assay [2], in [3], in assay [4], in [5] and in assay [6] was “inactive” in each case. Besides, the Potency entry in [7], in assay [8], in [9], in [10], in [11] and in [12] was “inactive” throughout. Besides, the Potency result in assay [13], in assay [14], in [15], in assay [16], in [17] and in assay [18] was “inactive” in each case. Further, in assay [19], the Potency entry was “inactive”.

As to `CCC(=O)C(CC(C)N(C)C)(c1ccccc1)c1ccccc1` (stereo not drawn), the Potency entry in [1], in [2], in assay [3], in assay [4], in assay [5] and in assay [6] was “inactive” throughout. The Potency result in assay [7], in assay [8], in [9], in [10], in assay [11] and in [12] was “inactive” throughout. Further, the Potency result in assay [14], in assay [17] and in assay [18] was “inactive” in each case. Further, in [13], the Potency result was “inactive and 10.1 µM (active)”.
